The source made the active and inactive calls. Rule for the calls: active = hit-call score of the fitted dose curve at least 0.9, where 1 is the maximum; inactive = score below 0.9.
Key:
[1] = ATG_E_Box_CIS: Attagene CIS-FACTORIAL HepG2 Assay for human Enhancer Box (E-box) (AID 2282936); settings: HepG2 E-box cis-reporter transcription, actives raise or lower the signal
Procedure, shortened: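 In this cell-based setup, HepG2 cells bearing transfected promoter-driven reporter units were exposed to chemicals for 24 h; reporter transcripts were amplified, 6-FAM-labelled, cut with HpaI and sized by capillary electrophoresis.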

[2] = ATG_M_61_CIS: Attagene CIS-FACTORIAL HepG2 Assay for M61 Transcription Factor (Internal Marker) (AID 2282937); settings: HepG2 Attagene CIS-FACTORIAL M61 internal marker reporter; actives raise or lower the signal
Procedure, shortened: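 Background-control endpoint: HepG2 cells with cis-regulated reporter constructs, 24 h exposure, reporter mRNA detected via fluorescent primer extension and capillary electrophoresis; values from bidirectional fitting with DMSO baseline.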

[3] = ATG_EGR_CIS: Attagene CIS-FACTORIAL HepG2 Assay for human Early Growth Response 1 (EGR1) (AID 2282938); settings: HepG2 Attagene CIS-FACTORIAL EGR reporter mRNA; actives raise or lower the signal
Procedure, shortened: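 Endpoint derived by bidirectional fitting versus DMSO vehicle. Method: cis-promoter reporter units transfected into HepG2, 24 h dosing, RNA isolation, RT-PCR with 6-FAM primer extension and HpaI digestion, then capillary electrophoresis fluorescence detection.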

[4] = ATG_M_19_CIS: Attagene CIS-FACTORIAL HepG2 Assay for M19 Transcription Factor (Internal Marker) (AID 2282939); settings: HepG2 Attagene CIS-FACTORIAL M19 internal marker reporter; actives raise or lower the signal
Procedure, shortened: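 Background-control endpoint from a multiplexed HepG2 reporter panel. Cells carrying cis-regulated reporter constructs are treated 24 h, then reporter transcripts are amplified, fluorescently labelled and sized by capillary electrophoresis. DMSO defines baseline.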

[5] = ATG_Ets_CIS: Attagene CIS-FACTORIAL HepG2 Assay for human Erythroblast Transformation Specific (ETS) (AID 2282941); settings: HepG2 ETS cis-reporter transcription, actives raise or lower the signal
Procedure, shortened: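 Endogenous transcription factor activity read as reporter mRNA via RT-PCR and capillary electrophoresis, with gain or loss fitted bidirectionally against DMSO. Human HepG2 liver cells, transiently transfected CIS reporter constructs, 24 h exposure.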

[6] = target: Hepatocyte nuclear factor 3-beta (Homo sapiens) (UniProt Q9Y261); experiment: ATG_FoxA2_CIS: Attagene CIS-FACTORIAL HepG2 Assay for human Forkhead box A2 (FOXA2) (AID 2282942); settings: HepG2 cis-reporter transcription factor activity, 24 h; actives raise or lower the signal
Sequence of Hepatocyte nuclear factor 3-beta (Homo sapiens) (Q9Y261 whole entry, looked up): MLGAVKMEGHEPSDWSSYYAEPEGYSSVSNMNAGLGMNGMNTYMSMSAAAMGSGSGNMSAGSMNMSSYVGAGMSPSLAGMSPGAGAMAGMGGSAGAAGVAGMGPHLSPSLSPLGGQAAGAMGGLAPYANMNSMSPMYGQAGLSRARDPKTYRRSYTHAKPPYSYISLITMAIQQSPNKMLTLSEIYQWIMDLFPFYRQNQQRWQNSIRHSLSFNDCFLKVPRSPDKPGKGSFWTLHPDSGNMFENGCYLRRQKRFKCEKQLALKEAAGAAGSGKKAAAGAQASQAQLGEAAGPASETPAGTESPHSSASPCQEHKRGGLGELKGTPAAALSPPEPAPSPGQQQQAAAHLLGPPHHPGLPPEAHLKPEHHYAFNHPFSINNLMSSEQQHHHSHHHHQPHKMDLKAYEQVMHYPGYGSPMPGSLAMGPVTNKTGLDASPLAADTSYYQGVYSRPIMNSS
Procedure, shortened: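 Measured: reporter mRNA induction or loss in HepG2 transiently carrying multiple cis-regulated reporter units, 24 h after dosing. Quantified by RT-PCR plus capillary electrophoresis, normalised to DMSO.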

[7] = ATG_FoxO_CIS: Attagene CIS-FACTORIAL HepG2 Assay for human Forkhead box O (FoxO) (AID 2282943); settings: HepG2 Attagene cis-reporter, FoxO element, mRNA; actives raise or lower the signal
Procedure, shortened: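 Transfected HepG2 reporter cells exposed to test chemical for 24 h; reporter RNA measured by reverse transcription, PCR and fluorescent capillary electrophoresis; curves fitted for increases and decreases against DMSO.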

[8] = ATG_GATA_CIS: Attagene CIS-FACTORIAL HepG2 Assay for human GATA Binding Protein (AID 2282944); settings: HepG2 GATA cis-element reporter, Attagene multiplex mRNA; actives raise or lower the signal
Procedure, shortened: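 Endogenous transcription factor activity was captured through cis-promoter-driven reporters in transfected HepG2 cells. After 24 h exposure, reporter transcripts were quantified by RT-PCR with fluorescent capillary electrophoresis, and responses fitted both directions against DMSO.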

[9] = ATG_GLI_CIS: Attagene CIS-FACTORIAL HepG2 Assay for human Zinc Finger Protein GLI1 (AID 2282945); settings: HepG2, Attagene cis-factorial reporter mRNA, GLI element; actives raise or lower the signal
Procedure, shortened: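 Transiently transfected HepG2 cells report endogenous transcription factor activity via cis-element-driven reporter units. After 24 h compound exposure, reporter mRNA was measured by RT-PCR with capillary electrophoresis; bidirectional fitting against DMSO baseline.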

[10] = target: Bile acid receptor (Homo sapiens) (UniProt Q96RI1); experiment: ATG_IR1_CIS: Attagene CIS-FACTORIAL HepG2 Assay for human Nuclear Receptor Subfamily 1 Group H Member 4 (NR1H4), IR1 submotif (AID 2282946); settings: IR1 reporter transcription, actives raise or lower the signal
Sequence of Bile acid receptor (Homo sapiens) (Q96RI1 whole entry, looked up): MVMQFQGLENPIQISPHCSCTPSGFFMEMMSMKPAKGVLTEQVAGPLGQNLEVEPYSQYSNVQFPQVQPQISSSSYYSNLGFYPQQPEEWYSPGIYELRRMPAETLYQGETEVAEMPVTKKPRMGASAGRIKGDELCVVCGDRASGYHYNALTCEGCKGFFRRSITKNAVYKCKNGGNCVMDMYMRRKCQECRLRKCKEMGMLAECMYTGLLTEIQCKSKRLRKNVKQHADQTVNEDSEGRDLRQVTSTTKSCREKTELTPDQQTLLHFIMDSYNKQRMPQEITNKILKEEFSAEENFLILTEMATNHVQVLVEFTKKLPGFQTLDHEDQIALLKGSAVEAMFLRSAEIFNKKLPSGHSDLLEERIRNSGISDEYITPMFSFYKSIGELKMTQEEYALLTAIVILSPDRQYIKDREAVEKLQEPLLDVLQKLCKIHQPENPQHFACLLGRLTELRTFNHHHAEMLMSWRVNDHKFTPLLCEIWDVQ
Procedure, shortened: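 Fluorescence of capillary-separated, HpaI-digested RT-PCR reporter products gave IR1-element mRNA induction in HepG2 cells 24 h after dosing. Endogenous transcription factors drove the cis-regulated reporters; activity was fitted bidirectionally against DMSO.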

[11] = ATG_GRE_CIS: Attagene CIS-FACTORIAL HepG2 Assay for human Glucocorticoid Response Elements (GRE) (AID 2282947); settings: HepG2 GRE cis-reporter, Attagene multiplex mRNA; actives raise or lower the signal
Procedure, shortened: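 Fluorescence intensity of reporter-specific cDNA fragments, separated by capillary electrophoresis, provides the signal. Constructs carry cis-regulating promoters in transiently transfected HepG2 liver cells; 24 h incubation; fitting is bidirectional against DMSO.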

[12] = ATG_ISRE_CIS: Attagene CIS-FACTORIAL HepG2 Assay for human Interferon Regulatory Factor 1 (IRF1) binding to an Interferon-Stimulated Response Element (ISRE) (AID 2282948); settings: HepG2 ISRE cis-reporter (Attagene), mRNA transcription readout; actives raise or lower the signal
Procedure, shortened: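 Endogenous transcription factor activity read as reporter transcript abundance via RT-PCR and capillary electrophoresis. HepG2 cells transiently transfected, 24 h chemical exposure. Gain or loss fitted against DMSO baseline.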

[13] = ATG_M_32_CIS: Attagene CIS-FACTORIAL HepG2 Assay for M32 Transcription Factor (Internal Marker) (AID 2282949); settings: HepG2 Attagene cis-factorial M32 reporter, mRNA; actives raise or lower the signal;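 note: background control marker of the multiplexed CIS panel rather than a real target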
Procedure, shortened: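 HepG2 transfectants (cis-regulated reporter transcription units) dosed 24 h. Reporter mRNA by RT-PCR plus CE, analysed as gain or loss relative to DMSO.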

[14] = ATG_M_06_CIS: Attagene CIS-FACTORIAL HepG2 Assay for M06 Transcription Factor (Internal Marker) (AID 2282950); settings: HepG2 Attagene CIS-FACTORIAL M06 internal marker reporter; actives raise or lower the signal
Procedure, shortened: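 Steps: transfect HepG2 with multiplexed cis-element reporter constructs; dose chemical 24 h; extract RNA with DNase treatment; reverse-transcribe, PCR-amplify, 6-FAM label, HpaI digest; separate fragments by capillary electrophoresis. Activity fitted both directions versus DMSO.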

[15] = target: Hypoxia-inducible factor 1-alpha (Homo sapiens) (UniProt Q16665); experiment: ATG_HIF1a_CIS: Attagene CIS-FACTORIAL HepG2 Assay for human Hypoxia Inducible Factor 1 (HIF1A) (AID 2282951); settings: HepG2 Attagene cis-factorial HIF1a reporter transcription; actives raise or lower the signal
Sequence of Hypoxia-inducible factor 1-alpha (Homo sapiens) (Q16665 whole entry, looked up): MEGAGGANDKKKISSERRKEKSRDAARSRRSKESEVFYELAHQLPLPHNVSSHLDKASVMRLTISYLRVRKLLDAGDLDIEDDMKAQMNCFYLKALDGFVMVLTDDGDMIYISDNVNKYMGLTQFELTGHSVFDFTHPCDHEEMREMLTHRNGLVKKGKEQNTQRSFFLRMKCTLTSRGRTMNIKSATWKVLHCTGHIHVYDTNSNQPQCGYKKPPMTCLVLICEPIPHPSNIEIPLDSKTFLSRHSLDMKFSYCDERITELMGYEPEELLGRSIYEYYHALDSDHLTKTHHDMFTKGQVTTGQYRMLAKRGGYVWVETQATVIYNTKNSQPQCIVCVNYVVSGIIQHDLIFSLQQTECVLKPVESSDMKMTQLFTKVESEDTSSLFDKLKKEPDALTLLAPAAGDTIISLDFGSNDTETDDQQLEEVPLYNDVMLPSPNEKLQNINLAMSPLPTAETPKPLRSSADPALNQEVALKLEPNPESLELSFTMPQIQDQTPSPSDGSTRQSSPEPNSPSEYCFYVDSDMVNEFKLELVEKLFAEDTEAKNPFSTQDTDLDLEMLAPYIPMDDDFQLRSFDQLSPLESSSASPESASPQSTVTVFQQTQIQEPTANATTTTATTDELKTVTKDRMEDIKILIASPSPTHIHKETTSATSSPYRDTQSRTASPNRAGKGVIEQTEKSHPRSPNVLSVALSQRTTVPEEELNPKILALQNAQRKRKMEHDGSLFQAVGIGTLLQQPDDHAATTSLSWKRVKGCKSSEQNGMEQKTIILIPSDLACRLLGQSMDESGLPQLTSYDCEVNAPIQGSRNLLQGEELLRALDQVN
Procedure, shortened: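 Dosed 24 h, transfected HepG2 cells yielded total RNA whose reporter transcripts were RT-PCR-amplified and sized by capillary electrophoresis using fluorescent labelling; DMSO defined baseline, with gain and loss of signal both fitted.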

[16] = target: Hepatocyte nuclear factor 6 (Homo sapiens) (UniProt Q9UBC0); experiment: ATG_HNF6_CIS: Attagene CIS-FACTORIAL HepG2 Assay for human Hepatocyte Nuclear Factor 6 (HNF6) (AID 2282952); settings: HepG2 Attagene cis-factorial HNF6 reporter transcription; actives raise or lower the signal
Sequence of Hepatocyte nuclear factor 6 (Homo sapiens) (Q9UBC0 whole entry, looked up): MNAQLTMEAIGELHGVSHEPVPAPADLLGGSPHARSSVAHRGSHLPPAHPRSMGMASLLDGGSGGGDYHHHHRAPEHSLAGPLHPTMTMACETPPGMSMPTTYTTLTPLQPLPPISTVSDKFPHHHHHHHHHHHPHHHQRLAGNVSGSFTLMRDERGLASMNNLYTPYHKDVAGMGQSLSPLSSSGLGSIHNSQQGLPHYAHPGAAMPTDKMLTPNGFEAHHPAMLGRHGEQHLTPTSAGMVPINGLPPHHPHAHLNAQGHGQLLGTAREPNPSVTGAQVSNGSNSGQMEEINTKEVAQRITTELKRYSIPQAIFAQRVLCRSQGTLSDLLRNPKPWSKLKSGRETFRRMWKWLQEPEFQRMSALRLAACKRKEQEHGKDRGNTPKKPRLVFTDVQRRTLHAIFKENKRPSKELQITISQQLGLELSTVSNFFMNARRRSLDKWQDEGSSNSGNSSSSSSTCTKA
Procedure, shortened: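 Endogenous factor activity read in transiently transfected HepG2 via promoter-regulated reporter transcripts. RNA harvested 24 h post-dosing, reverse-transcribed, PCR-amplified, FAM-labelled, HpaI-digested and resolved by capillary electrophoresis; fitted in both directions against DMSO.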

[17] = target: Heat shock factor protein 1 (Homo sapiens) (UniProt Q00613); experiment: ATG_HSE_CIS: Attagene CIS-FACTORIAL HepG2 Assay for human Heat Shock Transcription Factor 1 (HSE) (AID 2282953); settings: HepG2 HSE cis-reporter, Attagene RNA transcription; actives raise or lower the signal
Sequence of Heat shock factor protein 1 (Homo sapiens) (Q00613 whole entry, looked up, the tested form may be a part): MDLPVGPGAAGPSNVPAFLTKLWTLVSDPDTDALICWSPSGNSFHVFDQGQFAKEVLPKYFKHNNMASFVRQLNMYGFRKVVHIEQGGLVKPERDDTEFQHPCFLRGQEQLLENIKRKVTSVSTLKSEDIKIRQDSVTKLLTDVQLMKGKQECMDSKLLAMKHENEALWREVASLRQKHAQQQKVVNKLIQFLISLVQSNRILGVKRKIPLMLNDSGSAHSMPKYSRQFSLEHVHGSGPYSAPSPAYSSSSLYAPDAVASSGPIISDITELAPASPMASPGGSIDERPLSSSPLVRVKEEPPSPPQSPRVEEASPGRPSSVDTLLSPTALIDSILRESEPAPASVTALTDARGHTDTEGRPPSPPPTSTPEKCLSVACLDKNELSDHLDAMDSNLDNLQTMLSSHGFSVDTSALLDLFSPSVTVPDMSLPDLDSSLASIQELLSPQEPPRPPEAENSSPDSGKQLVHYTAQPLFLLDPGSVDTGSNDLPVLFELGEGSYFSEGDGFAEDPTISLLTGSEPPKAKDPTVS
Procedure, shortened: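 Cells were transfected with cis-element-driven reporter constructs, dosed for 24 h, then total RNA was reverse-transcribed and reporter cDNA amplified, FAM-labelled and digested with HpaI. Fragments were resolved by capillary electrophoresis; gain or loss was fitted against DMSO.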

[18] = ATG_PBREM_CIS: Attagene CIS-FACTORIAL HepG2 Assay for human Phenobarbital-responsive Enhancer Module (PBREM) (AID 2282955); settings: HepG2 PBREM cis-reporter, Attagene multiplexed transcription; actives raise or lower the signal
Procedure, shortened: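 Transfected liver-derived HepG2 cells exposed 24 h; PBREM reporter transcript quantified via RT-PCR and capillary electrophoresis, with activity in either direction referenced to DMSO.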

[19] = ATG_MRE_CIS: Attagene CIS-FACTORIAL HepG2 Assay for human Metal Responsive Element (MRE) (AID 2282954); settings: HepG2 MRE cis-reporter transcription, Attagene multiplex; actives raise or lower the signal
Procedure, shortened: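 Measured here is mRNA induction from an MRE cis-element reporter in HepG2 after 24 h, quantified by fluorescence of labelled RT-PCR products on capillary electrophoresis; gain- and loss-of-signal fits use DMSO as baseline.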

Measured: AC50

CC(=O)S[C@H](C(=O)N[C@H]1Cc2ccccc2[C@H]2CCC[C@@H](C(=O)O)N2C1=O)C(C)C
not listed: [19]
inactive: all other assays above

S=c1[nH]c2ccccc2s1
active: [12] 41.8 µM
not listed: [13] | [19]
inactive: all other assays above

CCCC(=O)O
not listed: [10] | [13] | [19]
inactive: all other assays above

NCCOCCOCCN
not listed: [10] | [13] | [19]
inactive: all other assays above

NC=O
not listed: [11] | [13] | [18]
inactive: all other assays above

Cc1occc(=O)c1O
not listed: [10] | [11] | [13]
inactive: all other assays above

CC(C)COC(=O)CCCCC(=O)OCC(C)C
not listed: [11] | [18]
inactive: all other assays above

O=C1OC(c2ccc(O)cc2)(c2ccc(O)cc2)c2ccccc21
inactive: [2] | [4] | [5] | [7] | [8] | [13] | [14]
active: [1] 176 µM | [3] 20.8 µM | [6] 177 µM | [9] 159 µM | [12] 70.1 µM | [16] 133 µM | [17] 146 µM | [18] 4.42 µM

CCCC[C@H]1CN(CC2CCOCC2)C(=O)OC12CCN(C1(C)CCN(C(=O)c3c(C)ncnc3C)CC1)CC2
not listed: [10] | [11] | [17] | [19]
inactive: all other assays above

C/C=C/c1ccc(OC)cc1
not listed: [10] | [11] | [13]
inactive: all other assays above

O=C1NC(=O)C(c2ccccc2)(c2ccccc2)N1
not listed: [10] | [15] | [19]
inactive: all other assays above

CC(C)(C)c1ccccc1
not listed: [10] | [11]
inactive: all other assays above

CC(=O)O
not listed: [10] | [11] | [13] | [17] | [18] | [19]
inactive: all other assays above

CC(=O)OCC(COC(C)=O)OC(C)=O
not listed: [10] | [13] | [18] | [19]
inactive: all other assays above

Cc1cn([C@H]2C=C[C@@H](CO)O2)c(=O)[nH]c1=O
not listed: [11] | [15]
inactive: all other assays above

Reference: PubChem BioAssay (EPA / NIEHS)
